Reference: PubChem BioAssay AID1347426 (Functional Genomics Laboratory (NCATS/FGL), 2020)
Among all 31,000 sequences or so, about 1,400 (4.5%) were called active.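 Rule for the calls: active = median seed-adjusted z-score above 1 or below -1; inactive = the rest.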 This excerpt belongs to a sample that is enriched for actives.

Assay: Novel Modifiers of Survival Motor Neuron (SMN) Protein: Gene Identification via Genome-wide siRNA Screen;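 note: luminescence tracks full-length SMN protein made from the SMN2 reporter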
Settings: HEK293T SMN2-luciferase reporter, siRNA knockdown, 72 h; actives lie on both sides
Method in brief: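 Steps: spot 1 pmol siRNA, add Lipofectamine RNAiMax in serum-free DMEM, seed HEK293T SMN2–luciferase reporter cells; incubate 72 h at 37 °C; add ONE-Glo; normalize luminescence to control siRNA, log10, MAD. Candidates: |MAD| > 1.0.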

Sequence | median seed-adjusted z-score
CCACAGAGAUAAGCAGUCATT against IL15RA | -0.0113 (inactive)
CAGACUUAUUGUAACAAGATT against ENPP3 | 0.66 (inactive)
CCACCUUCAAUAUCGAGUUTT against DRD3 | 0.0447 (inactive)
GCACUUAUGCUGAUGAAGATT against ZNF398 | 0.119 (inactive)
GGACAUGAACCUUAACGAATT against DIAPH2 | -0.0149 (inactive)
CAUCCCUUGUAAUUCACAATT against ZNF702 | 0.204 (inactive)
GUGUGAAGGUAGACCGUGATT against SPATA20 | 0 (inactive)
GAACCUCGUUUCGAAAUUUTT against RIOK2 | -0.16 (inactive)
CAUAGUCCUUGGACAUGUATT against TDRD9 | 0.0754 (inactive)
CAGAAUCAGCUGGAAGAAATT against BAIAP2 | -0.0497 (inactive)
GCAGACUCUCGACAUCCGATT against MAFK | 1.73 (active)
GCUUACUAGUUUGAACGGATT against SPATA5 | -1.04 (active)
CAAGAGCAAGCAAACCUAATT against OLR1 | 0 (inactive)
CUGUAAGAUUAAAUCCCAATT against TMTC4 | -1.16 (active)
GCCUUUAUGUGGACAUUAATT against SLCO2B1 | 0.289 (inactive)
CCCUGAUCCUAUAGCUAUUTT against ART4 | -0.0808 (inactive)
GUACAGGCCCUACAUCAUUTT against LRP5 | -1 (active)
GCAUUUGCCCAGUUCAUGATT against RBM28 | 0.649 (inactive)
GGGAUAAAUUUGACGUGGATT against SPAG1 | 0.413 (inactive)
CGCAACUCUUUACACCGUATT against SAMHD1 | -1.33 (active)
GCGACUUCAUGAUAGCAUATT against CAMK2D | 0.0676 (inactive)
GGAAAACAAGCUCAUCAAUTT against HOXA6 | -0.282 (inactive)

Sequence | median seed-adjusted z-score
CAACUGCAAGAGGACUGUATT against SLC10A4 | 0.069 (inactive)
GGACCCAAGUCUUGCUGCATT against CARD18 | 0.568 (inactive)
GCUCCUGUAUGAAUGCAAUTT against FBP2 | 0 (inactive)
CUAUCACUGUCUCAAGUCATT against ITGA10 | 0.378 (inactive)
GGAAGUCUCUUGUCUGCAATT against RNASEL | 0 (inactive)
CCCAGUUCCUAGACUGUAUTT against MTMR8 | -0.416 (inactive)
CCAAGAAACUAACACGCUATT against PFKFB2 | 0.311 (inactive)
GAACAAUGAGUAUAUCCUATT against PPP2R5B | 0.237 (inactive)
GGCCGUUACUUACCAGAGUTT against UROD | 1.11 (active)
GAAUGAGUUUUGUCAUGGATT against SUV39H2 | -0.279 (inactive)
CGACAUCUCACUCAUGAAATT against SF3A3 | -2.1 (active)
GGACCGUCUACUCAUCCAATT against IL8RB | -0.387 (inactive)
GAUACUCAGAAGUUGAUAATT against MYSM1 | -0.116 (inactive)
GAAGAGAUGUUCAACUGCATT against RAB35 | 0.317 (inactive)
GGUUCUUCCCGUUGUCUUUTT against TOMM22 | 0.486 (inactive)
GCAAGACAAGUGUCGGGAATT against HSPA6 | 0.364 (inactive)
UCUUCACCGUGUGCCUAGATT against CRAT | -1.42 (active)
GUAUUAUUUUCGUACACGATT against RABL3 | 0.843 (inactive)
CACUGAAGCUGUACAACAATT against TSHR | 0.851 (inactive)
GCAGAGCGGAAGUAAGGAUTT against AFMID | -0.515 (inactive)
GGUUAUACUCGGGCAGAGATT against NDUFS5 | -1.35 (active)
GGACAGGAAGAUACAAGAATT against GPR113 | -0.434 (inactive)

Sequence | median seed-adjusted z-score
GUAUGGUCGGUUUACAAUATT against YES1 | -0.508 (inactive)
GACUGUGAGACUUACCAUATT against MED20 | -1.66 (active)
CUACGACUUUUCCAAUAUATT against SLC6A4 | 1.43 (active)
GAUUAUAUUUGUCCAGCUATT against ESR2 | -1.1 (active)
GCAAGAUCCGAGAAGAAUATT against TUBB | -0.307 (inactive)
GGACCUAUUCGUCAAAUCATT against SF3B14 | -1.26 (active)
GCAGAUAAGAUCAAGAUCATT against SRPK3 | -0.643 (inactive)
CAGUUAAAGGUCAAGAUAATT against PI3 | 0.493 (inactive)
CGCCUCAACCUGAUCAUCATT against ENPP7 | -0.478 (inactive)
CAAUAGUAAAGGGAUAUAATT against MED27 | -1.62 (active)
GGACUACUAUGCCACUGCUTT against SSTR4 | -0.00217 (inactive)
CAAUGAUCAUGGACCGUUUTT against CPEB3 | 0.086 (inactive)
CGAGUGUCUUCACUACAAATT against IL3RA | -0.951 (inactive)
GGAUAAUGAUCGCGAGGAATT against ALS2 | 0 (inactive)
CUCAUUGAGUUGGACAAAUTT against RHOU | -1.44 (active)
GCAACUCAAAGGUGAUAAATT against CCNK | -0.717 (inactive)
GGUGGUAUCCUGUUCACAATT against TM9SF4 | -0.0191 (inactive)
AUACAGAUGAUAAACCAUUTT against ZBTB34 | 0.0298 (inactive)
CUAUAGCUGUCUCCCAGAATT against PRICKLE2 | -1.12 (active)
GGCCUAUCCUGAUUCUGAUTT against RND2 | -0.0613 (inactive)
UGAAGAACCUGGACGCCAATT against CCL24 | 0 (inactive)
GUACUUACCUUGUGAGGCATT against VAV3 | 0 (inactive)

Sequence | median seed-adjusted z-score
GGUUAUGAACUUUGGAUAATT against GPR103 | 0 (inactive)
AAGCCUACCAGGUCAAGUATT against EVI5L | 0.0497 (inactive)
CCAUAUGAGUCCUAUGAGATT against SMURF1 | -1.4 (active)
GAUGGGUAAAUGUACAUAUTT against KCNIP4 | -0.401 (inactive)
CGACCCUCAGAAUGAUAAATT against ARPC3 | -0.237 (inactive)
GAUACUAGCUAUUUUGACATT against MAST2 | 0.27 (inactive)
GCAAGUGGUUUGUCAGUAATT against B3GALT5 | 0.144 (inactive)
GGACUGGGAUGAUACACCUTT against SBF2 | 0.569 (inactive)
CCGCCCAAGUAGUAAAGAATT against ADCY3 | -0.294 (inactive)
AUAAAUUCCUGAUUGCUAATT against CXCL6 | 0.802 (inactive)
AGAAAUGUCUUGUAGUGAATT against SYT14L | 0.2 (inactive)
CCUACUAUGAUGUUAGUAATT against SCGN | -0.0164 (inactive)
GGUUCUAUAGCAGACAAUATT against LOC81691 | -0.285 (inactive)
CCAGAAGCGAAUCACCACATT against POLR2F | -3.52 (active)
GGAAUACAGUGACGACAAATT against ING5 | -0.193 (inactive)
CCUUCAUUAAUGAGUCAUATT against ZNF426 | 0.2 (inactive)
GAAGCAGGGUUAAAGCGGATT against PRDM2 | 1.12 (active)
GCACCGUGGUGUCAACCAUTT against KCNK12 | 1.04 (active)
CUAUCAUGGAAGAUGCUGATT against B3GNT4 | 0.124 (inactive)
CCGUAUGAAUGUAAGUAUUTT against ZNF441 | 0.578 (inactive)
GGAGUUUGCGUUUGAGGUATT against PLCD1 | -0.0473 (inactive)
CAGACAAGCUGAUCCGCAUTT against TGM5 | 0.0181 (inactive)

Sequence | median seed-adjusted z-score
GUCUGCUUUGUAUAGAUAATT against KLRC3 | 0.833 (inactive)
CCGGUAUUAGAAUCAAAGATT against POLS | -0.334 (inactive)
CGAGCAAUUUAGAGACUUATT against PCDHGA3 | 0.27 (inactive)
GGGUUCACCUCAGAGAGCATT against DPF3 | 0.242 (inactive)
GGGUUGGUGUGAUUGGAGUTT against LOC647743 | -0.203 (inactive)
CUUGAUGACUCUAAACCUATT against RUNX2 | 0.335 (inactive)
GACCGAGAAGUACCGCUGATT against HBZ | -0.0054 (inactive)
CCAAUACUAACAUCUUCAATT against MCART1 | -0.605 (inactive)
AGCUCAACCGGUUUAAUAATT against SLC9A1 | 0 (inactive)
GGAUGACGGUGUCUACUCATT against CLCA1 | 0.015 (inactive)
GCCUAGAGGUUUGCCCUGATT against ATHL1 | 0 (inactive)
CCAAGAUGCGAUCCUCCAATT against HOXA4 | 0.194 (inactive)
GCAUUGGUAAAAUUGCUAATT against AVIL | -0.127 (inactive)
GGACAACGAUAACCGAUCATT against CA1 | 0.262 (inactive)
CAUGGGUGCUUAUAAGUCATT against IL1A | 1.12 (active)
GAGUUUUUAUGGACUCUCATT against GRIK4 | 0.249 (inactive)
GGUGCAAGAGAGUCCGUUUTT against D2HGDH | -0.637 (inactive)
CGGCUACGACGAUUACGAATT against MYO15A | 0.0508 (inactive)
GAUCCGAGAUCAACACCUUTT against PIK3R3 | -1.88 (active)
GGGUGUAACAUGUGCGGAATT against ZNF217 | -0.872 (inactive)
